High-throughput results deposited in PubChem by several laboratories.
This is a sample that favours compounds with a hit; in the whole collection about 2.2% have one here.
beta cell repl: MIN6 beta-cell proliferation induction | MIN6 cells proliferation, ATPlite luminescence, 48 h; cells starved in 0.2% serum; 100% = growth in 10% serum | proliferation, % at 10 µM | 330,000 tested, 0.29% active;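 active = compounds whose signal lies at least 3.5 SD above the mean of all wells on their plate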;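 note: 0% = DMSO-treated cells in low-serum medium and 100% = 10% serum control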
Myeloid diff MLP: compounds promoting myeloid differentiation; ER-HoxA9 myeloid progenitors, lysozyme-GFP differentiation, flow cytometry; calls only at 10 µM; AID 624256; 360,000 tested, 1% active;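 active = normalized GFP-positive differentiation at or above the plate's own cutoff, the solvent-only control mean plus 3 SD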;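 note: cells exposed to compound for four days before flow analysis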
ABCB6 inh MLPCN: human ABCB6 transporter inhibition | Q9NP58 | K562-ABCB6 porphyrin accumulation, flow cytometry, 1 h; hits give low values | fluorescence ratio to DMSO, % at 10 µM | 360,000 tested, 0.19% active | AID 602162;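 active = fluorescence ratio to DMSO below 75%, the collection mean minus 3 SD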;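 note: signal is porphyrin accumulated inside mitochondria; 100% equals median channel fluorescence of DMSO control wells; lower ratio means ABCB6 inhibition with less porphyrin fluorescence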
Target sequence (Q9NP58 whole entry, looked up): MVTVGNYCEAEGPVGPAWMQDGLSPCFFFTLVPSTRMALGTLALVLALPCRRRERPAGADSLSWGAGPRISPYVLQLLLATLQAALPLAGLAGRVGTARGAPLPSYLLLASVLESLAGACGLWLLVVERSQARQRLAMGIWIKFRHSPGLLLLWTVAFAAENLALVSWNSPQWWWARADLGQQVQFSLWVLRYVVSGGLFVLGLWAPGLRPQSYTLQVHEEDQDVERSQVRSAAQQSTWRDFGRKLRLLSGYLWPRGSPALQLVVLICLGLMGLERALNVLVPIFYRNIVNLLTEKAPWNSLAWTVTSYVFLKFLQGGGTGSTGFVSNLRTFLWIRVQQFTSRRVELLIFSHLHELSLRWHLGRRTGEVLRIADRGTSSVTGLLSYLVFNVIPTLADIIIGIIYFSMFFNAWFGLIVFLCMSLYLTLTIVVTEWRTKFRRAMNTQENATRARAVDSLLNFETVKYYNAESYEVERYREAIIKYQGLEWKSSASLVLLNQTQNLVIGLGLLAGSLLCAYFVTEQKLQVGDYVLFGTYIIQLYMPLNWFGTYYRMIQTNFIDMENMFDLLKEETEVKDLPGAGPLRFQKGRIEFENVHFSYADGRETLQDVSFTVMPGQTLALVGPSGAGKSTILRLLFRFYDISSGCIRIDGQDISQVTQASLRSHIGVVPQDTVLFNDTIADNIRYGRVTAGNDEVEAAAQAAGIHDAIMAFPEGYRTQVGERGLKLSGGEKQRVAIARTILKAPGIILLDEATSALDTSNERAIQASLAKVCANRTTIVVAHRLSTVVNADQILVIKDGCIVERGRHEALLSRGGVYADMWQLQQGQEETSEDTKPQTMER
H9c2 protect: protects H9c2 cardiomyocytes from peroxide injury; protection from H2O2 cell death, % at 20 µM; H2O2 injury protection, ATPLite, 2 h; AID 588492; 360,000 tested, 0.63% active;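 active = compounds giving at least 50% protection of heart cells from peroxide-induced death in the single-dose screen, raw or plate-pattern-corrected value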;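 note: 0% = DMSO wells with peroxide and 100% = DMSO wells without peroxide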
hiPSC survival: increases survival of single human iPS cells | AID 602274 | hiPSC single-cell survival, ATPlite luminescence; 100% = ROCK inhibitor wells, 0% = DMSO | survival enhancement, % at 20 µM | 360,000 tested, 0.044% active; in the data active = survival enhancement above about 18%;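 note: cells exposed to compounds for 16 hours before the ATP read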
An asterisk follows results filed as active.

Screening CCOc1ccc(NC(=O)CC2C(=O)N(c3ccc(OCC)cc3)C(=S)N2C2CC2)cc1 (centres undefined) returned beta cell repl 2.2, Myeloid diff MLP inactive, ABCB6 inh MLPCN 106.0, H9c2 protect 2.8 and hiPSC survival -0.1.
For CCOCCCNC(=O)/C(C#N)=C/c1ccc([N+](=O)[O-])o1 the results were beta cell repl -6.8, Myeloid diff MLP inconclusive, ABCB6 inh MLPCN 144.0, H9c2 protect -25.8 and hiPSC survival 28.7*.
COc1ccc(NC(=O)C(C)N(C)Cc2ccc3ccccc3c2)cc1 (centres undefined) was read as beta cell repl -4.0, Myeloid diff MLP inactive, ABCB6 inh MLPCN 91.0, H9c2 protect -14.1 and hiPSC survival -0.2.
`CC1CCCC(NC(=O)C2CCN(C(=O)Nc3ccccc3)CC2)C1C` (centres undefined) gave beta cell repl 3.1, Myeloid diff MLP inactive, ABCB6 inh MLPCN 100.0, H9c2 protect -1.6 and hiPSC survival -0.3.
C=CCc1cccc2cc(C(=O)NC)c(=O)oc12 was read as beta cell repl 2.1, Myeloid diff MLP inactive, ABCB6 inh MLPCN 85.0, H9c2 protect 1.4 and hiPSC survival -1.8.
Oc1ccc(C[C@@H]2CNCCN2CCc2cccc3ccccc23)cc1 was read as beta cell repl -7.9, Myeloid diff MLP active, ABCB6 inh MLPCN 99.0, H9c2 protect 3.6 and hiPSC survival -4.2.
Screening CCN1CCN(S(=O)(=O)c2ccc(S(=O)(=O)NCC3CCCO3)cc2)CC1 (centres undefined) returned beta cell repl -0.8, Myeloid diff MLP inactive, ABCB6 inh MLPCN 98.0, H9c2 protect 2.4 and hiPSC survival -0.9.
`Cc1c(C(=O)NCc2ccccc2C(F)(F)F)sc(=O)n1Cc1ccc2ccccc2c1` gave Myeloid diff MLP inactive, ABCB6 inh MLPCN 104.0, H9c2 protect -3.4 and hiPSC survival 20.5*.
CCCN1CCc2c(sc(NC(=O)c3ccc(S(=O)(=O)N4CCCC4)cc3)c2C(N)=O)C1 was read as beta cell repl -2.4, Myeloid diff MLP active, ABCB6 inh MLPCN 111.0, H9c2 protect -7.1 and hiPSC survival -0.2.
`Cc1cc(C)cc(Nc2nc(-c3ccc(S(=O)(=O)N4CCCC4)cc3)cs2)c1` gave beta cell repl -4.6, Myeloid diff MLP active, ABCB6 inh MLPCN 93.0, H9c2 protect -4.8 and hiPSC survival -2.1.
O=C(Nc1nc(-c2ccccn2)cs1)c1ccc(-c2ccccc2F)o1 was read as beta cell repl -8.0, Myeloid diff MLP inactive, ABCB6 inh MLPCN 112.0, H9c2 protect 58.1* and hiPSC survival -0.2.
O=C(CCCN=C1NS(=O)(=O)c2ccccc21)OCc1cc([N+](=O)[O-])cc2c1OCOC2 was read as beta cell repl -2.0, Myeloid diff MLP active, ABCB6 inh MLPCN 441.0, H9c2 protect -9.9 and hiPSC survival -0.8.
For CCCS(=O)(=O)c1c(S(=O)(=O)CCC)c2c(N)cccn2c1C(=O)c1ccc(Br)cc1 the results were beta cell repl -6.0, ABCB6 inh MLPCN 143.0, H9c2 protect 0.6 and hiPSC survival -0.3.
O=[N+]([O-])c1ccccc1OCCCNCc1ccccc1 was read as beta cell repl -1.4, Myeloid diff MLP inactive, ABCB6 inh MLPCN 104.0, H9c2 protect 0.4 and hiPSC survival -0.6.
O=[N+]([O-])c1ccc(N/N=C/c2cn(Cc3ccc(F)cc3)c3ccccc23)nc1 was read as Myeloid diff MLP active, ABCB6 inh MLPCN 269.0, H9c2 protect -9.5 and hiPSC survival -0.6.
COc1ccc(C(=O)Nc2ccccc2C(=O)NCCN2CCOCC2)cc1OC was read as beta cell repl -3.2, Myeloid diff MLP active, ABCB6 inh MLPCN 98.0, H9c2 protect -3.0 and hiPSC survival -0.5.
`COc1ccc(OC)c(NC(=O)c2cc3ccccc3o2)c1` gave beta cell repl -0.5, Myeloid diff MLP inactive, ABCB6 inh MLPCN 91.0, H9c2 protect 0.7 and hiPSC survival 0.8.
For O=C(/C=C/c1ccccc1)c1cc(Br)ccc(=O)c1O the results were beta cell repl -6.0, Myeloid diff MLP inactive, ABCB6 inh MLPCN 106.0, H9c2 protect 43.5 and hiPSC survival -2.6.
`Cc1ccc(OCC(=O)Nc2ccc(N3CCN(C(=O)c4ccco4)CC3)cc2)cc1C` gave beta cell repl -3.0, Myeloid diff MLP active, ABCB6 inh MLPCN 96.0, H9c2 protect -6.6 and hiPSC survival -0.4.
`N#C/C(=C\c1ccc(Cl)cc1)c1nc(-c2ccco2)cs1` gave beta cell repl -0.6, Myeloid diff MLP active, ABCB6 inh MLPCN 103.0, H9c2 protect -12.4 and hiPSC survival -0.7.
Screening Cc1c(C(=O)NCc2ccc3c(c2)OCCO3)sc(=O)n1Cc1ccccc1C(F)(F)F returned Myeloid diff MLP active, ABCB6 inh MLPCN 100.0, H9c2 protect -0.4 and hiPSC survival -0.9.
`CC(=O)c1cc(F)c(N2CCN(CCC#N)CC2)cc1C` gave beta cell repl -3.4, Myeloid diff MLP inactive, ABCB6 inh MLPCN 102.0, H9c2 protect -0.6 and hiPSC survival -0.8.
`N#C/C(=C\c1ccc(F)cc1)c1nc(-c2ccco2)cs1` gave beta cell repl 2.8, Myeloid diff MLP inactive, ABCB6 inh MLPCN 103.0, H9c2 protect -9.0 and hiPSC survival 0.5.
For O=C(COC(=O)c1cc(-c2cccnc2)nc2ccccc12)Nc1ccc(F)cc1F the results were beta cell repl -2.4, Myeloid diff MLP inactive, ABCB6 inh MLPCN 99.0, H9c2 protect 71.4* and hiPSC survival 2.2.
`CCOc1cc(/C=C2/SC(=S)NC2=O)ccc1OC(=O)c1ccco1` gave beta cell repl -4.4, Myeloid diff MLP inactive, ABCB6 inh MLPCN 97.0, H9c2 protect -17.8 and hiPSC survival 0.2.
For CSc1nc2ccc(Nc3nc(N4CCOCC4)nc(N4CCOCC4)n3)cc2s1 the results were beta cell repl -4.7, Myeloid diff MLP inactive, ABCB6 inh MLPCN 94.0, H9c2 protect 69.5* and hiPSC survival -1.3.
Cc1cc(OCC(=O)N2CCOCC2)cc2oc(=O)c3ccccc3c12 was read as beta cell repl 0.5, Myeloid diff MLP inactive, ABCB6 inh MLPCN 191.0, H9c2 protect 58.9* and hiPSC survival 0.2.
For Cc1ccc(OCc2ccccc2C)c([N+](=O)[O-])n1 the results were beta cell repl -3.6, Myeloid diff MLP active, ABCB6 inh MLPCN 101.0, H9c2 protect -0.9 and hiPSC survival 0.1.
CCOc1cc(NS(=O)(=O)c2ccc(NC(C)=O)cc2)c(OCC)cc1NC(=O)C(C)C was read as beta cell repl -2.7, Myeloid diff MLP inactive, ABCB6 inh MLPCN 99.0, H9c2 protect 3.6 and hiPSC survival -2.4.
CC(=O)Nc1ccc(C(=O)Nc2nc(-c3ccccn3)cs2)cc1 was read as beta cell repl -2.8, Myeloid diff MLP inactive, ABCB6 inh MLPCN 99.0, H9c2 protect 70.3* and hiPSC survival 0.2.
`CC(=O)c1cccc(NC(=O)C(C)OC(=O)c2ccc3ncsc3c2)c1` (centres undefined) gave beta cell repl 9.2, Myeloid diff MLP active, ABCB6 inh MLPCN 100.0, H9c2 protect -5.0 and hiPSC survival 0.0.
